The list is not random: actives were taken first. Their share in the collection is about 4.7%.
TGFb inhibitor: blocks TGF-b signaling | HepG2 CAGA-GFP TGF-b/SMAD3 reporter, GFP fluorescence, 18 h; TGF-beta stimulated, 500 pg/mL final | Potency, µM (series often up to 46.1 µM), actives largely listed as inhibitors | 1.2% of 410,000 active; further: nearly all actives have a fitted effect of over 65% in size
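Using HEPG2 CAGA-GFP reporter cells at 1000 cells/well, we pinned test compounds, stimulated with recombinant TGF-beta (500 pg/mL final) and measured total well GFP after 18 h.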
DRD3 agonist: activates the human D3 dopamine receptor; AID 652048; max activation, %; 0.58% of 410,000 active; D3R DiscoveRx beta-arrestin cells, luminescence, 90 min; in the data active means max activation above about 30%
Target sequence (P35462 whole entry, looked up): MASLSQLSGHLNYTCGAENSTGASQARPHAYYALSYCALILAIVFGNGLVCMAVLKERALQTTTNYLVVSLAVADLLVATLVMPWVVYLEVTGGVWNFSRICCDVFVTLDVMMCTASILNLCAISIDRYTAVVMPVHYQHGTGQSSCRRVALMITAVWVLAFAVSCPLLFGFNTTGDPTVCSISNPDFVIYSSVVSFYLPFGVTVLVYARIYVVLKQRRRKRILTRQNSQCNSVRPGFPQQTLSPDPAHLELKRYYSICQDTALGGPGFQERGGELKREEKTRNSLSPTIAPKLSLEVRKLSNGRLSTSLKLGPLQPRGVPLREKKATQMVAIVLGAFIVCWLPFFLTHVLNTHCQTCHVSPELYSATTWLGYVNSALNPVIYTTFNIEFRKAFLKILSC
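Agonist-mode cell screen: cells plated at 1500/well and incubated overnight at 37 °C, then exposed to library compounds for 90 min at 37 °C. Detection reagent was added for 30–60 min at room temperature, and luminescence was read.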
DRD3 antagonist: D3 dopamine receptor (human) antagonism. P35462. D3R cells, DiscoveRx beta-arrestin luminescence, antagonist mode; hits give low values. max response, negative = inhibition, %. 2.5% of 360,000 active; in the data active means max response below about -50%; inconclusive means no clear call, values can overlap the other calls
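Cells plated overnight at 1500 cells/well, then exposed to library compounds with dopamine controls for 90 minutes at 37 degrees C. DiscoveRx reagent added for 30–60 minutes at room temperature; luminescence read, quantitative HTS format.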
ATXN2 expr inh: ATXN2 expression inhibition | HEK-293 ATXN2-luciferase reporter, luminescence, 24 h | Potency, µM (highest dose often 57 µM), hits mostly inhibitors | 0.72% of 360,000 active; further: nearly all actives have a fitted effect of over 55% in size
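qHTS (up to 57 uM final) was run with 24 h compound exposure of reporter cells at 37 °C. Each well was multiplexed: SteadyGlo luminescence measured ATXN2-luciferase expression after a fluorogenic Gly-Phe-AFC viability readout (25 uM final).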
S2 tox: reduces viability in counter-screen for ATXN expression inhibitors. S2 cells (HEK-293 line with an ATXN2-luciferase reporter) viability, CellTiter-Fluor protease fluorescence, 24 h. 0.49% of 400,000 active. AID 651635. Potency, µM (titrated, usually from 56.7 µM), most hits filed as cytotoxic; further: nearly all actives have a fitted effect of over 40% in size
HepG2 viability: HepG2 cytotoxicity, counter-screen for TGF-b inhibitors. Potency, µM (titrated, usually from 46.1 µM), usual class: cytotoxic. AID 588856. HepG2 CAGA-GFP viability, ATP luminescence, 18 h. 0.76% of 410,000 active
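CellTiter-Glo luminescence gave cytotoxicity after 18 hours at 37 degrees C. The cells were HepG2 CAGA-GFP in 1% FBS DMEM, stimulated with 500 pg/mL TGF-beta after compound addition. %Activity was normalised to no-cell wells (complete cell-killing) and DMSO (no toxicity), and curves were fitted and classified.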
A number is an active result; 0 = inactive; ? = inconclusive; - = no result shown; [ ] = remark or other dose. Unless noted, the call rests on the fitted dose curve; in most records, active means well fitted curve in the direction sought with a large enough effect; inconclusive means small, poorly fitted or top-dose-only effect, or another doubt; inactive means no such curve, though single readings can be large; an effect the other way counts as inactive or inconclusive.

SMILES	TGFb inhibitor	DRD3 agonist	DRD3 antagonist	ATXN2 expr inh	S2 tox	HepG2 viability
NC(=O)Nc1ccc(/C=C2\C=Cc3ccccc32)cc1	?	-	-	-	-	0
O=C(NCCC1=CCCCC1)C1CCC(CNc2nc(=S)[nH]c3ccccc23)CC1 (centres undefined)	?	0	-83.4	?	-	0
CCn1cc(S(=O)(=O)c2ccccc2)c(=O)c2cc(F)c(N3CCCC3)cc21	0	0	-	0	0	0
Fc1ccc(CNn2cnnc2SCc2ccc(F)cc2)cc1	0	41	0	0	0	0
CCOC(=O)c1c(C(F)(F)C(F)(F)C(F)(F)C(F)(F)F)n[nH]c1C	?	0	0	0	0	13µM
CC[C@H](C)[C@H]1CNC(=S)N1CC1CCN(CCC23CC4CC(CC(C4)C2)C3)CC1	0	0	-83	0	0	0
COc1cccc(C2NC(C)(C(=O)O)C3C(=O)N(C(C)C)C(=O)C23)c1O (centres undefined)	0	0	-53.2	0	0	0
CCCOc1ccc(-c2nnn(CC(=O)c3ccc4c(c3)OCCO4)n2)cc1	0	0	0	0	0	0
O=C(CSCc1cnn(-c2ccccc2)c1-n1cccc1)NCc1ccccc1F	?	0	-	-	-	0
COC(=O)c1c(OCc2cccnc2)cc(=O)n2c1CCN(C(=O)c1ccc(OC)c(F)c1)CC2	-	-	-	-	0	-
Cn1c(CNS(=O)(=O)c2ccc(Cl)cc2)n[nH]c1=S	0	0	-60.2	?	0	0
Nc1ccc(C2CCCc3nonc32)c2nonc12 (centres undefined)	0	0	-63	0	0	0
O=C(O)[C@@H]1C[C@H](C(=O)O)N1	0	-	-	-	-	0
O=c1c2c([N+](=O)[O-])cc([N+](=O)[O-])cc2sn1Cc1ccccc1	?	0	?	?	?	15.8µM
C#CC(C)(CC)NC(=O)c1cnn2c(C(F)F)cc(-c3ccccc3OC)nc12 (centres undefined)	0	63.7	-	0	0	0
Cc1nnc(N/N=C\c2ccc(-c3ccccc3[N+](=O)[O-])o2)n1N	8.9µM	0	0	0	0	0
CN(C)c1ccc(/C=c2\[nH]c(=O)/c(=C\c3ccc(N(C)C)cc3)[nH]c2=O)cc1	0	-	-	-	-	0
O=C(NCCN1CCN(c2ccccc2)CC1)c1cccc(Cl)c1	0	0	-56	-	0	0
C=CC[C@@H](CC(=O)N(CCO)Cc1ccccc1)C(=O)N[C@@H](COC(=O)[C@@H](CC=C)Cc1ccc(F)cc1)Cc1ccccc1	0	0	0	?	?	0
Cc1nn(S(=O)(=O)c2ccc(Br)cc2)c(C)c1S(=O)(=O)N1CCCCCC1	0	0	-	0	0	0
Cc1ccccc1-c1noc(CSc2nc3ccccc3[nH]2)n1	?	0	-	0	0	0
COc1ccc(Cn2nnc3c(=O)[nH]c(C4CCN(C(=O)c5ccc(C)cc5)CC4)nc32)cc1OC	0	0	-	0	0	0
Cc1ncc2c(c1CNS(=O)(=O)N(C)C)CCN(C(=O)/C=C/c1cccc(F)c1)C2	-	-	-	-	0	-
Fc1ccc(CN2CC[C@H]3C=CCc4cccc(c43)C2)cc1	?	0	-52.9	0	?	0
Cc1ccc(C)c(S(=O)(=O)Nc2ccc(C(=O)N3CCOCC3)cc2)c1	0	0	-51.3	-	0	0
SMILES	TGFb inhibitor	DRD3 agonist	DRD3 antagonist	ATXN2 expr inh	S2 tox	HepG2 viability
COc1ccc(NS(=O)(=O)c2ccc(O)c(C(=O)OCC(=O)NC(C)C3CC4CCC3C4)c2)cc1 (centres undefined)	0	0	0	0	0	0
CS(=O)(=O)c1ccc(C(=O)OCC(=O)N2CC(=O)Nc3ccccc32)cc1[N+](=O)[O-]	0	-	-	-	-	0
COc1ccc(C(=O)N2CCC(C(=O)c3ccc(F)cc3)CC2)cc1	0	0	0	0	0	0
CCOC(=O)[C@H]1[C@H]2COc3ccc(OC)cc3[C@@H]2N2C(=O)c3cc(OC)ccc3NC(=O)[C@@]12C	0	0	0	0	0	0
N#C/C(=C/c1ccc(N2CCCCCC2)o1)c1ccc(Cl)cc1	0	0	-64	?	?	0
O=C(CN(C(=O)CCC(=O)Nc1ccccn1)c1ccc2c(c1)OCO2)NCc1ccc(F)cc1	0	0	0	0	0	0
COc1ccc(O)c(/C=N/NC(=O)c2ccc(CSc3nc(C)cc(C)n3)cc2)c1	?	0	0	4.5µM	0	0
COC(CNC(=O)c1c[nH]c2ccc(S(=O)(=O)N3CCC4(CC3)OCCO4)cc2c1=O)OC	3.5µM	0	0	0	0	0
N#C/C(=C\c1ccc(N2CCOCC2)o1)C(=O)NCC1CCCO1 (centres undefined)	0	0	-82	0	0	0
CC(CC(C#N)(c1ccccc1)C(C)C)N(C)C (centres undefined)	-	-	-	0	0	-
O=C1C2=C(Nc3ccccc3SC2c2ccco2)c2ccccc21 (centres undefined)	0	0	0	0	?	0
COc1cc(=O)n2c(c1C(=O)N(C)Cc1nonc1C)CCN(Cc1c(F)cccc1F)CC2	-	-	-	-	0	-
CC1(OC(=O)C2CCCC2)C(=O)C=C2C=C(c3ccsc3)N(C3CC3)C=C2C1=O (centres undefined)	0	0	-63.7	0	0	0
O=C(c1cc2ccccc2cc1OCC(O)CN1CCCCC1)N1CCCCC1 (centres undefined)	0	0	-85	0	?	0
Oc1c(Cl)cc(Cl)cc1/C=N/NC(=S)NC1CC2C=CC1C2 (centres undefined)	?	0	-85	?	-	0
CCCCNS(=O)(=O)c1ccc(NC(=O)C2c3ccccc3Oc3ccccc32)cc1	?	0	0	0	0	10µM
COc1ccc(C(CNC(=O)c2cccc(S(=O)(=O)N3CCCC3)c2)N2CCCC2)cc1 (centres undefined)	0	0	?	-	?	0
COc1ccc(Cl)cc1-c1cc(C(=O)Nc2ccc(F)cc2)[nH]n1	0	0	-68.7	0	0	0
COc1ccc(-c2cc(C)cc3c2OC(CNC(=O)c2cc(C(C)C)on2)C3)nn1 (centres undefined)	-	-	-	-	0	-
COC(=O)c1c(-c2ccc(S(C)(=O)=O)cc2)sc2cc(OC)ccc12	0	30.9	0	0	0	0
OC1(c2ccc3c(c2)CN(Cc2ccco2)CCO3)CCN(c2ccccc2F)CC1	-	-	-	-	0	-
O=C1CN(C(=O)c2ccc(S(=O)(=O)N3CCCC3)cc2)C(c2ccccc2)c2cc(Cl)ccc2N1 (centres undefined)	0	0	-	0	?	0
Cc1ccc(S(=O)(=O)N2CCN(CC3CC4C=CC3C4)CC2)cc1 (centres undefined)	0	0	0	0	0	0
O=C(CCN1C(=O)c2cccc3cccc(c23)C1=O)N1CCOCC1	0	0	0	0	0	0
O=c1cc2nc(-c3cccs3)nc(SCCOc3ccc(Cl)cc3)n2[nH]1	0	0	-	-	-	0

Assay outcomes: PubChem, National Center for Advancing Translational Sciences (NCATS)
